# Test results: the supplement of paper PMC6555819
# Experiments:
# Assay in all cases: PBM binding z-score (relative to random genomic background probes); higher = stronger binding; sequences stand for … in GC…GCGATTGACAGCGTAGAATGAAGG
# [1] = system: FXR:RXRa (NR concentration 270 nM, RXRa partner concentration 90 nM)
# Summary of the method: (§1)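 Antibodies against each partner of ligand-free nuclear receptor dimers (one per run) detected binding on custom Agilent 4×180K protein-binding microarrays after 1 h incubation. The double-stranded probes had 34-nt variable regions carrying direct-repeat seeds, single-nucleotide variants, half-site ablations and random human genomic background sequences. Binding z-scores, from regression-normalized fluorescence, use the random background probes as reference.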
# [2] = system: LXRa:RXRa (NR concentration 270 nM, RXRa partner concentration 90 nM)
# Summary of the method: as §1
# [3] = system: LXRa homodimer (NR concentration 270 nM)
# Summary of the method: as §1
# [4] = system: LXRb:RXRa (NR concentration 270 nM, RXRa partner concentration 90 nM)
# Summary of the method: as §1
# [5] = system: LXRb homodimer (NR concentration 270 nM)
# Summary of the method: as §1
# [6] = system: PPARa:RXRa (NR concentration 270 nM, RXRa partner concentration 90 nM)
# Summary of the method: as §1
# [7] = system: PPARg:RXRa (NR concentration 180 nM, RXRa partner concentration 90 nM)
# Summary of the method: as §1
# [8] = system: PPARg:RXRa 270nM:90nM, anti-RXR (NR concentration 270 nM, RXRa partner concentration 90 nM)
# Summary of the method: as §1
# [9] = system: PPARg:RXRa 30nM:10nM, anti-RXR (NR concentration 30 nM, RXRa partner concentration 10 nM)
# Summary of the method: as §1
# [10] = system: PPARg:RXRa 90nM:30nM, anti-RXR (NR concentration 90 nM, RXRa partner concentration 30 nM)
# Summary of the method: as §1
# [11] = system: PPARg:RXRa DBDmut IVT, anti-RXR (DBD mutation: RXRa K156A/R161A, NR concentration 270 nM, RXRa partner concentration 90 nM)
# Summary of the method: as §1
# [12] = system: PPARg:RXRa IVT, anti-PPARg (NR concentration 270 nM, RXRa partner concentration 90 nM)
# Summary of the method: as §1
# [13] = system: PPARg DBDmut:RXRa IVT, anti-PPARg (DBD mutation: PPARg1 K132A/R137A, NR concentration 270 nM, RXRa partner concentration 90 nM)
# Summary of the method: as §1
# [14] = system: PPARg DBDmut IVT, anti-PPARg (DBD mutation: PPARg1 K132A/R137A, NR concentration 270 nM)
# Summary of the method: as §1
# [15] = system: PPARg homodimer (NR concentration 180 nM)
# Summary of the method: as §1
# [16] = system: PXR:RXRa (NR concentration 270 nM, RXRa partner concentration 90 nM)
# Summary of the method: as §1
# [17] = system: PXR homodimer (NR concentration 270 nM)
# Summary of the method: as §1
# [18] = system: RARa:RXR (NR concentration 270 nM, RXRa partner concentration 90 nM)
# Summary of the method: as §1
# [19] = system: RARa homodimer (NR concentration 270 nM)
# Summary of the method: as §1
# [20] = system: RARb:RXRa (NR concentration 270 nM, RXRa partner concentration 90 nM)
# Summary of the method: as §1
Sequence,PBM binding z-score [1],PBM binding z-score [2],PBM binding z-score [3],PBM binding z-score [4],PBM binding z-score [5],PBM binding z-score [6],PBM binding z-score [7],PBM binding z-score [8],PBM binding z-score [9],PBM binding z-score [10],PBM binding z-score [11],PBM binding z-score [12],PBM binding z-score [13],PBM binding z-score [14],PBM binding z-score [15],PBM binding z-score [16],PBM binding z-score [17],PBM binding z-score [18],PBM binding z-score [19],PBM binding z-score [20]
ATCTCTAGGTATAAGTTCAGTGAATCCCGAGGAT,0.24,0.542,0.507,0.379,0.825,1.77,2.79,4.45,2.94,4.55,0.227,0.858,1.41,1.22,0.751,1.44,2.32,0.493,1.02,1.73
ACTATTAGTTTACTTAGGGCAACCGATACGACGC,0.0954,0.173,0.422,0.0496,0.375,0.0302,0.985,0.261,0.394,0.541,0.826,0.924,0.857,1.39,0.166,0.669,1.14,0.64,0.904,1.04
CAGCCTAGGTCAGGGCCAGTATAGGAGGAACGTT,1.63,0.984,0.0185,0.506,-0.929,2.13,0.978,1.03,0.126,0.524,0.848,1.84,-0.882,-1.52,1.03,0.272,-0.731,1.2,-0.0375,3.6
AGAATGAGGTTAGGATCAGGGAAACAGAATACAT,0.875,0.506,-0.0173,1.16,0.0197,2.19,1.11,1,0.649,0.78,1.28,1.5,1.12,0.953,1.27,0.668,0.603,0.932,1.08,1.37
AGAACGAGGGCAATGAGTCGATAGCACGGGTGGC,0.187,-0.15,-0.625,-0.448,-0.595,1.03,1.41,0.849,0.0259,0.789,3.4,2.38,-0.0536,-0.236,-0.174,0.0741,0.415,-0.0854,-0.378,1.9
CAAACTAGGTCAAGGTCCAAGTCGGTTTGTGCCA,3.75,2.44,0.225,1.55,-0.00943,5.05,8.9,7.5,6.37,7.89,8.66,8.37,3.91,1.65,2.64,1.63,-0.0807,2.31,0.849,4.18
TCGAGTAGGTTAGTCGGGGCATTCTGCCAACATA,-0.351,-0.585,-0.552,0.145,-0.607,0.377,-0.424,0.587,0.946,0.676,2.38,1.64,-0.758,-0.515,-0.211,-0.103,-0.171,-0.0333,-0.547,0.287
AGAATGAAGTTAAGATCAGGGAAACAGAATACAT,-0.542,-0.312,-0.0829,-0.14,-0.44,-0.111,0.991,0.0665,0.0605,0.34,-0.915,-0.265,0.14,0.809,-0.657,-0.19,0.0131,-0.474,0.347,-0.251
GGAACGATGGCAAAGTTGATAGCATCTGTCGACG,-0.553,-0.632,-0.475,-0.708,-0.97,0.994,1.79,3.3,1.16,2.88,-0.422,-0.327,0.0385,-1.16,-0.819,-0.402,-0.23,-0.727,-1.19,-0.325
ATCTCTAGGTAAGACTCAGTTCAGAGAAGAACGC,0.455,0.578,0.401,-0.0123,0.78,-0.0205,0.366,0.339,0.28,0.268,1.92,1.16,1.58,0.9,1.02,0.856,1.56,0.299,0.962,0.134
ACTATTAGTTGAGACGAGGGCCACCGATAGGTTG,-0.105,-0.102,-0.224,-0.593,0.0596,-0.508,0.594,-0.159,0.0911,-0.12,-0.292,0.0879,0.833,0.398,-0.375,-0.504,-0.253,-0.185,0.235,0.235
ATCGAAAGGTCGACGAGGTGATTATACACCGTTT,4.8,3.43,0.0538,2.93,0.337,4.39,2.85,3.08,1.22,2.14,0.604,1.86,1.29,0.577,1.31,3.32,1.07,3.76,0.346,3.78
GCGACTGGGGCAAAGCAGGTTGCCATAAGGTTGG,-0.377,-0.798,-0.715,-0.849,-1.26,0.461,0.599,1.15,-0.358,0.243,4.34,3.1,-0.486,-0.871,-0.00419,-0.373,-0.521,-0.163,-0.719,0.412
